Laboratory results reported in PubChem BioAssay (EPA / NIEHS).
Calls of active or inactive are those of the source. Rule for the calls: active = hit-call score of the fitted dose curve at least 0.9, where 1 is the maximum; inactive = score below 0.9.

Read-out: Matrix Metallopeptidase 1 (MMP1), MMP1 (gene 4312)
Experiment: BSK_BE3C_MMP1: BioMAP Diversity Plus: BE3C Assay for Matrix Metallopeptidase 1 (MMP1) Biomarker Activity (AID 2283024)
Settings: primary human bronchial epithelial cells; actives raise or lower the signal
How it was run: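 MMP1 signal, measured by ELISA after a 24 h chemical exposure of human primary bronchial epithelial cells, is analysed with bidirectional fitting using DMSO as negative control.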

AC50, active:
CN(C)c1ccc(C(=C2C=CC(=[N+](C)C)C=C2)c2ccc(N(C)C)cc2)cc1 0.938 µM
CCCCCCCCOC(=O)c1cc(O)c(O)c(O)c1 33.5 µM
CC(C)(c1cc(Br)c(O)c(Br)c1)c1cc(Br)c(O)c(Br)c1 9.3 µM
C[C@]12CC[C@@H]3c4ccc(O)cc4CC[C@H]3[C@@H]1CCC2=O 3.97 µM
Cc1cc(F)ccc1-c1cc(N2CC[C@@H](O)[C@H]2CO)ncc1N(C)C(=O)C(C)(C)c1cc(C(F)(F)F)cc(C(F)(F)F)c1 14.5 µM
Cc1c2ccccc2c(C)c2c1ccc1ccccc12 20 µM
CN1C(=O)N(c2ccccc2Br)Cc2cnc(Nc3ccc4c(c3)OCC(CO)O4)nc21 (stereo not drawn) 7.24 µM
Cc1oc2c(NC(=O)c3c(Cl)cccc3Cl)cccc2c1C(C)(C)O 14.3 µM

outcome, inactive:
O=c1ccc2ccccc2o1
c1ccc2n[nH]nc2c1
CCN(Cc1cccc(S(=O)(=O)O)c1)c1ccc(C(=C2C=CC(=[N+](CC)Cc3cccc(S(=O)(=O)O)c3)C=C2)c2ccccc2S(=O)(=O)[O-])cc1
CC[C@@H]1C[C@H](N(Cc2cc(C(F)(F)F)cc(C(F)(F)F)c2)C(C)=O)c2cc(C(F)(F)F)ccc2N1C(=O)OC(C)C
CCN(Cc1cccnc1)C(=O)c1cccc(Cl)c1[C@]1(C)C(=O)N(Cc2ccc(OC)cc2OC)c2ccc(Cl)cc21
Cc1ccc2oc(CN(Cc3ccccc3)C(=O)Nc3c(F)cc(F)cc3F)c(-c3ccc(Cl)cc3)c2c1
CC1=CC(=O)/C(=C(/C)O)C(=O)O1
CCCCCCCCOc1ccc(C(=O)c2ccccc2)c(O)c1
COCC(C)OCC(C)OCC(C)O (stereo not drawn)
CCCOC(=O)c1cc(O)c(O)c(O)c1
COc1cccc([C@H](O)C2CCN(CCc3ccc(F)cc3)CC2)c1OC
CC1(C)NC(=O)N(c2ccc([N+](=O)[O-])c(C(F)(F)F)c2)C1=O
c1ccc(C[n+]2cccc3ccccc32)cc1

Read-out: not listed separately
Experiment: BSK_3C_Vis: BioMAP Diversity Plus: 3C Assay for Morphology Visualization (AID 2283025);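 note: fitted both ways so gain or loss versus DMSO counts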
Settings: primary human endothelial cells (HUVEC)
How it was run: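 Morphology read by light microscopy serves as a background control for the multiplexed 3C assay in human umbilical vein endothelial cells, taken 24 h after dosing, with DMSO as the negative control and bidirectional curve fitting.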

AC50, active:
NC(=O)c1nc(-c2cccc(-c3cc(F)ccc3OCC(F)(F)C(F)(F)F)c2)n[nH]1 42.3 µM
CN(C)C(=O)C1(N2CCCCC2)CCN(CC[C@@]2(c3ccc(Cl)c(Cl)c3)CN(C(=O)c3ccccc3)CCO2)CC1 12.5 µM
Clc1ccccc1C(c1ccccc1)(c1ccccc1)n1ccnc1 14.5 µM
COc1ccc2cc(S(=O)(=O)N[C@H](CC(=O)N[C@H](Cc3ccc(CN4[C@H](C)CCC[C@@H]4C)cc3)C(=O)N(C)C(C)C)c3ccc4c(c3)OCO4)ccc2c1 5.55 µM
CC(C)(C)c1cc(/C=C2\SC(N)=NC2=O)cc(C(C)(C)C)c1O 16.3 µM
CCOC(=O)O[C@H](C)OC(=O)c1ccc2c(c1)cc(C(=O)NC1CCN(C(C)C)CC1)n2Cc1cc(-c2ccc(Cl)s2)on1 5.3 µM
CN(C)c1ccc(C(=C2C=CC(=[N+](C)C)C=C2)c2ccc(N(C)C)cc2)cc1 16 µM
CCCCCCCCOC(=O)c1cc(O)c(O)c(O)c1 37.5 µM
CC(C)(c1cc(Br)c(O)c(Br)c1)c1cc(Br)c(O)c(Br)c1 37.8 µM
CCN(Cc1cccnc1)C(=O)c1cccc(Cl)c1[C@]1(C)C(=O)N(Cc2ccc(OC)cc2OC)c2ccc(Cl)cc21 4.34 µM
Cc1cc(F)ccc1-c1cc(N2CC[C@@H](O)[C@H]2CO)ncc1N(C)C(=O)C(C)(C)c1cc(C(F)(F)F)cc(C(F)(F)F)c1 10 µM
Cc1c2ccccc2c(C)c2c1ccc1ccccc12 13.7 µM
CCN(CC)C(=O)c1cc(S(=O)(=O)Cc2ccccc2)c(N2CCC(c3ccccc3)CC2)cc1N(CC)CCN(C)C 6.48 µM
CN1C(=O)N(c2ccccc2Br)Cc2cnc(Nc3ccc4c(c3)OCC(CO)O4)nc21 (stereo not drawn) 20.7 µM
Cc1oc2c(NC(=O)c3c(Cl)cccc3Cl)cccc2c1C(C)(C)O 20.7 µM

outcome, inactive:
O=C(Nc1ccc(Cl)cc1)Nc1ccc(Cl)c(Cl)c1
CC[C@H](NC(=O)c1cc(F)ccc1NS(=O)(=O)c1cccc2cccnc12)c1ccccc1
O=C=NCCCCCCN=C=O
CCCCOC(=O)CC(CC(=O)OCCCC)(OC(C)=O)C(=O)OCCCC
Cc1occc1C(=O)Nc1ccc(C(=O)N2CCC(F)(F)/C(=C\C(=O)N3CCC(N4CCCCC4)CC3)c3ccccc32)cc1
Cc1cn([C@H]2C[C@H](N=[N+]=[N-])[C@@H](CO)O2)c(=O)[nH]c1=O
Oc1ccc2ccccc2c1
CCCCCCCCCC(=O)O
CC(C)(C)c1csc(-c2cc3cc(OCc4ccccc4CC(=O)O)ccc3o2)n1
O=c1ccc2ccccc2o1
c1ccc2n[nH]nc2c1
CCN(Cc1cccc(S(=O)(=O)O)c1)c1ccc(C(=C2C=CC(=[N+](CC)Cc3cccc(S(=O)(=O)O)c3)C=C2)c2ccccc2S(=O)(=O)[O-])cc1
CC[C@@H]1C[C@H](N(Cc2cc(C(F)(F)F)cc(C(F)(F)F)c2)C(C)=O)c2cc(C(F)(F)F)ccc2N1C(=O)OC(C)C
Cc1ccc2oc(CN(Cc3ccccc3)C(=O)Nc3c(F)cc(F)cc3F)c(-c3ccc(Cl)cc3)c2c1
C[C@]12CC[C@@H]3c4ccc(O)cc4CC[C@H]3[C@@H]1CCC2=O
CC1=CC(=O)/C(=C(/C)O)C(=O)O1
CCCCCCCCOc1ccc(C(=O)c2ccccc2)c(O)c1
COCC(C)OCC(C)OCC(C)O (stereo not drawn)
CCCOC(=O)c1cc(O)c(O)c(O)c1
COc1cccc([C@H](O)C2CCN(CCc3ccc(F)cc3)CC2)c1OC
CC1(C)NC(=O)N(c2ccc([N+](=O)[O-])c(C(F)(F)F)c2)C1=O
c1ccc(C[n+]2cccc3ccccc32)cc1
